Potency data for 25 compounds are collected here from PubChem BioAssay (Tox21).

Molecules are shown by their SMILES. Records with an inconclusive call do not appear. Entries that show only a call come without a potency. The source made the active and inactive calls. The call rests on the fitted dose curve.

This assay can be described thus: p53 small molecule agonists, cell-based qHTS assay with human liver microsomes (AID 1963577). An outline of the steps: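 Fluorescence of the beta-lactamase reporter in p53RE-bla cells, detected with LiveBLAzer substrate (2 h, room temperature, dark), served as the read-out after 16 h compound exposure at 37 C with human liver microsomes and NADPH, each 0.5 mg/mL final.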
Potency means the concentration at half of the fitted maximal effect.

Regarding `c1ccc(Nc2ccc3ccccc3c2)cc1`, the Potency entry was “inactive”.

Take `NC(=O)O`: the Potency result was “inactive”.

Turning to `ClC1=C(Cl)[C@]2(Cl)[C@@H]3[C@@H](Cl)[C@H](Cl)C[C@@H]3[C@@]1(Cl)C2(Cl)Cl`, the Potency result is “inactive”.

As to `COP(=S)(OC)Oc1ccc(SC)c(C)c1`, the Potency result was “inactive”.

As for `ClCCOCOCCCl`, the Potency result was “inactive”.

As for `BrCc1ccc(Br)cc1`, the Potency entry is “inactive”.

With `O=C(Cl)c1ccccc1`, the Potency entry was “inactive”.

Turning to `O=C/C=C/c1ccco1`, the Potency entry was “inactive”.

`CC[N+](=O)[O-]`: the Potency result was “inactive”.

`CCCCOC(=O)CCC(=O)OCCCC`: the Potency entry is “inactive”.

In the case of `C=CC(=O)OCC(CC)(COC(=O)C=C)COC(=O)C=C`, the Potency result is “inactive”.

Regarding `Cc1ccc(OP(=O)(Oc2ccc(C)cc2)Oc2ccc(C)cc2)cc1`, the Potency result was “inactive”.

On to `ClCc1cccnc1`, for which the Potency entry was “inactive”.

Turning to `Oc1ccc(C(c2ccc(O)cc2)(C(F)(F)F)C(F)(F)F)cc1`, the Potency result is “inactive”.

Turning to `CCOC(=O)C1(c2ccccc2)CCN(CCC(C#N)(c2ccccc2)c2ccccc2)CC1`, the Potency entry is “inactive”.

Turning to `COP(=O)(OC)C(O)C(Cl)(Cl)Cl` (stereo not given), the Potency is 1.46 µM (active).

In the case of `C=CCCC#N`, the Potency result was “inactive”.

For `Cc1ccc(N)cc1N`, the Potency result was “inactive”.

Consider `COC(=O)C(Cl)C(=O)OC`, for which the Potency entry is “inactive”.

Regarding `CCOC(=O)CC(SP(=S)(OC)OC)C(=O)OCC` (stereo not given), the Potency entry is “inactive”.

Consider `CCOP(=S)(OCC)Oc1cc(C)nc(C(C)C)n1`, for which the Potency entry is “inactive”.

As to `CCOP(=S)(OCC)OP(=S)(OCC)OCC`, the Potency is 18.2 µM (active).

In the case of `C#CC(C)(C)NC(=O)c1cc(Cl)cc(Cl)c1`, the Potency result is “inactive”.

For `O=C(Cl)/C=C/C(=O)Cl`, the Potency result was “inactive”.

For the compound `C1=Cc2cccc3cccc1c23`, the Potency result is “inactive”.
